Assay results as given in publication PMC4336329 (PLoS ONE, 2015).
In all, about 310,000 compounds went through this assay and about 14,000 (4.5%) showed an effect of 50% or more. Effects have a minus sign here. For the sample, strong results were picked, then their nearest neighbours and some compounds at random.

These compounds were tested against human ether-à-go-go-related gene (hERG) potassium channel (human, UniProt Q12809) (assay: primary screen, population patch clamp on CHO cells stably expressing hERG; higher = less effect of the substance).
human ether-à-go-go-related gene (hERG) potassium channel, sequence (Q12809 whole entry, looked up): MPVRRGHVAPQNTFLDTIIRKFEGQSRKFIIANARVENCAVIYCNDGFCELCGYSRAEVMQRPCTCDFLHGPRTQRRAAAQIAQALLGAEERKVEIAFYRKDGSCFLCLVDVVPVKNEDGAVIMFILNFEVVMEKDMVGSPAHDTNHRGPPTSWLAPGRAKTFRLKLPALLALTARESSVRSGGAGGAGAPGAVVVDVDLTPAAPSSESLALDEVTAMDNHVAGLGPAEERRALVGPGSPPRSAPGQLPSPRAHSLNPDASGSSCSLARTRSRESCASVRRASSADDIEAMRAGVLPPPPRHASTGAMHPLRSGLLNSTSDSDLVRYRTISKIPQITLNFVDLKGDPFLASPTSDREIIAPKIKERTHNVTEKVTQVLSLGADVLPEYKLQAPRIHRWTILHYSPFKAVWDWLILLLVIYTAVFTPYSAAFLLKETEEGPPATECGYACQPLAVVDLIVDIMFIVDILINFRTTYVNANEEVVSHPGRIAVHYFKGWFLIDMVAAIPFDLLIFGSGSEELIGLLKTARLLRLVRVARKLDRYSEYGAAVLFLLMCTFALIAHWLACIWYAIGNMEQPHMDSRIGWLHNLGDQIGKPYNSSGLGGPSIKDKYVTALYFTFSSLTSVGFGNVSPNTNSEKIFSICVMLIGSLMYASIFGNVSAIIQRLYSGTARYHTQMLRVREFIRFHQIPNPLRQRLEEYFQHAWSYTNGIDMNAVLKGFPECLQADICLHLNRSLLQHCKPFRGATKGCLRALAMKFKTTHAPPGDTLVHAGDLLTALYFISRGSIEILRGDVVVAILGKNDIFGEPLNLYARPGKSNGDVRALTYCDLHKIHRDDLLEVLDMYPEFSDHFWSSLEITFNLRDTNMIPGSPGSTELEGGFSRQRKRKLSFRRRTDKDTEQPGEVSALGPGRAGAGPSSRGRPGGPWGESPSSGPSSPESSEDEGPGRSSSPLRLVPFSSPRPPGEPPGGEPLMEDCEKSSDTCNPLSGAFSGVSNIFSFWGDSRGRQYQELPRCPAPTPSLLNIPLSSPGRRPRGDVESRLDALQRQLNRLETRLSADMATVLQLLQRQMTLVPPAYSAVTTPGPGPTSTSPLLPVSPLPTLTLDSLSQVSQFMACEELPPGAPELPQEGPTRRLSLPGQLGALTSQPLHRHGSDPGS
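Also: peak tail current of the secondary pulse compared with the same well before compound.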

Row | SMILES | hERG current change (%, negative = inhibition) at 10uM [%]
1 | CN(CC(=O)NCc1ccc2c(c1)OCO2)S(=O)(=O)c1ccc(F)cc1 | -8.53
2 | CCOC(=O)C1(C)/C(=N/Nc2cccc(Cl)c2)C(=O)C(=O)N1c1ccccc1 (stereo not drawn) | 6.3
3 | Cc1cccc2sc(N(CCCN(C)C)C(=O)c3sc4ccccc4c3Cl)nc12.Cl | -13.5
4 | Cc1sc2ncnc(N(C)Cc3ccco3)c2c1C | -4.64
5 | COCCN(C(=S)Nc1ccc(C)cc1)C(C)c1cccnc1 (stereo not drawn) | -22.9
6 | O=C(N/N=C/c1ccc(Br)o1)/C(=C/c1ccc([N+](=O)[O-])cc1)NC(=O)c1ccccc1 | -60.1
7 | COc1ccc(/C=C/C(=O)NCCc2ccc(S(N)(=O)=O)cc2)cc1 | 3.55
8 | CCCc1ccc(OCC(=O)Nc2cc(S(=O)(=O)CC)ccc2O)cc1 | -58.1
9 | Oc1ccccc1/C=N/c1c(-c2ccco2)nc2ccccn12 | -4.17
10 | Cc1cc(C(=O)Nc2ncn(Cc3ccc(F)cc3)n2)ccc1[N+](=O)[O-] | -51.7
11 | Cc1ccccc1C1CC(c2ccc(F)cc2)Nc2nc(N)nn21 (stereo not drawn) | -27.2
12 | Cc1cc(=O)oc2cc(OCC(=O)OCC(=O)NC3CC3)ccc12 | 16.4
13 | CCn1cc(C2C(C(=O)Nc3cc(C)ccn3)=C(C)NC3=C2C(=O)CC(C)(C)C3)c(C)n1 (stereo not drawn) | 11.3
14 | CSc1ccc(CNC(C)C(O)c2ccccc2)cc1.Cl (stereo not drawn) | -51.4
15 | O=C(NCCc1ccccc1)C1CC(=O)N(CCc2ccccc2)C1 (stereo not drawn) | 6.57
16 | CN(C(=O)CSc1nnc(-c2ccccc2)o1)c1c(N)n(Cc2ccccc2)c(=O)[nH]c1=O | 12
17 | CCn1c(SCC(=O)Nc2nncs2)nnc1-c1ccco1 | 17.2
18 | CCOC(=O)c1ccc(NC(=S)NCCCN2CCCCC2)cc1 | -42
19 | C=C(C)C(=O)N1CC2(CC(c3cccc(NC(=O)/C=C\C=C/C)c3)=NO2)C[C@H]1C(N)=O (stereo partly drawn) | 0.942
20 | CCC(C)NC(=O)CSc1nc2ccccc2c(=O)n1CCCN1CCCCC1 (stereo not drawn) | -13.8
21 | COc1ccc(C(CC(=O)N2CCCC2)c2c(OC)cc(OC)c3c(-c4ccccc4)cc(=O)oc23)cc1 (stereo not drawn) | -5.46

Row | SMILES | hERG current change (%, negative = inhibition) at 10uM [%]
22 | CC(C)CC(=O)Nc1ccc2c(c1)nc(CCN1CCCCC1)n2C | -9.9
23 | COc1ccccc1NC(=O)CSc1ccc2nnc(-c3cccnc3)n2n1 | -57
24 | O=c1c2cc(N3CCOCC3)ccc2[nH]c(=S)n1CCCN1CCCC1 | -4.98
25 | CCC(C)NCCC(=O)Nc1ccc(Cl)c(S(=O)(=O)Nc2ccc(Cl)cc2)c1 (stereo not drawn) | -53.6
26 | COC(=O)c1ccc(CN2CCC(CO)(Cc3cccc(OC)c3)CC2)cc1 | -66.1
27 | CCc1ccccc1NC(=O)C(Cc1cccc(OC)c1OC)c1nn[nH]n1 (stereo not drawn) | 7.41
28 | CCc1ccc2nc(N(CCCN(C)C)C(=O)c3ccc(C(=O)c4ccccc4)cc3)sc2c1.Cl | -12.5
29 | O=C(Nc1sc2c(c1C(=O)O)CCCCC2)c1ccccc1 | 67.4
30 | CCCCNC(=O)C1CCC(CNS(=O)(=O)c2c(C)cc(C)cc2C)CC1 (stereo not drawn) | 3.09
31 | CCOC(=O)c1c2c3c(cccc3n(C)c1=O)C(=O)c1ccccc1-2 | -71.8
32 | COc1ccc(NC(=O)N2CCC(n3cnc4ccccc43)CC2)cc1 | -28.5
33 | C/C(CC(=O)Nc1ccccc1[N+](=O)[O-])=N\NC(=O)COc1ccccc1C | -5.65
34 | Cn1cnnc1SCC(=O)Nc1ccccc1Sc1ccccc1 | -16.7
35 | CS(=O)(=O)Nc1ccc(C2=NN(C(=O)c3ccco3)C(c3ccc(F)cc3)C2)cc1 (stereo not drawn) | -81.1
36 | O=C(Nc1nc2ccccc2n1Cc1ccc(Cl)cc1)c1ccco1 | 5.47
37 | CCC(C)(C)c1ccc(OCC(=O)N(C)C)c(C(C)(C)CC)c1 | -4.24
38 | O=C(CSc1nnc(C2COc3ccccc3O2)o1)N1CCN(c2ccccc2)CC1 (stereo not drawn) | 8.03
39 | c1ccc(-c2nc(CSc3nnc(-c4cccs4)o3)cs2)cc1 | -9.61
40 | O=C(CCS(=O)(=O)c1ccc(F)cc1)Nc1nnc(-c2ccc(F)cc2)o1 | -10.7
41 | COC(=O)CC(NC(=S)NC(=O)c1ccccc1)c1ccc(Br)cc1 (stereo not drawn) | 6.8
42 | CCOC(=O)c1c(CN2CCOCC2)n(-c2ccccc2)c2cc(Br)c(O)c(CN(C)C)c12 | -42.3

Row | SMILES | hERG current change (%, negative = inhibition) at 10uM [%]
43 | O=C(CSCc1ccccc1)N1CCN(Cc2ccc3c(c2)OCO3)CC1 | -22
44 | CN(C)CCOc1cc(Cl)cc(Cl)c1 | 7.27
45 | Nc1nonc1C(=O)NCCNC(=O)c1ccccc1F | 4.12
46 | CCOc1ccc(N=C2Sc3nc4ccc(C)cc4cc3CN2CCOC)cc1 | 41.4
47 | Cc1[nH]c2ccccc2c1C1(O)C(=O)N(C(C)C)c2ccccc21 (stereo not drawn) | 16.7
48 | CCN1CCN(C(c2ccc(F)cc2)c2nnnn2Cc2ccc3c(c2)OCO3)CC1.Cl (stereo not drawn) | -44
49 | COc1ccc(C)cc1S(=O)(=O)N(C)CC(=O)N1CCN(C)CC1 | 2.65
50 | OCCC1CN(Cc2nc3ccccc3s2)CCN1C1CCCC1 (stereo not drawn) | -48.9
51 | CC(=O)n1cc(CO)c2ccccc21 | 9.03
52 | Cc1[nH]n2c(=O)c3c(nc2c1-c1ccccc1)CCC3 | 0.138
53 | O=C(NCCc1ccccc1)C1(S(=O)(=O)c2ccc(Cl)cc2)CC1 | 6.29
54 | CCOC(=O)CSc1nc2c(c(=O)n1-c1ccc(OC)cc1)SCC2 | -9.55
55 | CC(C)(CC(=O)N1CCN(c2ccc(Cl)cc2)CC1)CC1=NS(=O)(=O)c2ccccc2N1 | -61.1
56 | CCOc1ccc(Nc2nc(NCC3CCCO3)c3ccccc3n2)cc1.Cl (stereo not drawn) | -72.3
57 | O=C(NC1CCN(C(=S)Nc2ccc(Cl)cc2)CC1)c1ccco1 | -72.8
58 | Cc1c(Cl)cccc1Nc1nc(N)nc(CN2CCCCCC2)n1 | -74.6
59 | CCC(C)NS(=O)(=O)c1ccc(F)c(C(=O)Nc2c(F)cc(F)cc2Br)c1 (stereo not drawn) | -60.8
60 | Cc1ccc(OCC(=O)NN2C(=O)c3ccccc3C2=O)c(C)c1 | 6.34
61 | COc1ccc(CC(=O)NCC2CCCN(Cc3ccc(OC)cc3F)C2)cc1 (stereo not drawn) | -36.9
62 | COc1ccc(OC)c(/C=C/C(=O)OCC(=O)Nc2ccc3c(c2)OCCO3)c1 | 15.9
63 | O=c1c(-c2ccc(Cl)cc2)coc2c(CN3CCCCC3)c(O)ccc12 | -32.7

Row | SMILES | hERG current change (%, negative = inhibition) at 10uM [%]
64 | CC(C)C1Oc2ccccc2N(CC(=O)N(Cc2ccccn2)C2CC2)C1=O (stereo not drawn) | -13.6
65 | O=C(CSCC(=O)N1CCOCC1)Nc1nc(-c2ccccc2)cs1 | -14.8
66 | Cl.O=C(NCCc1ccccn1)c1cc(-c2cccc3ccccc23)nc2ccccc12 | -27.1
67 | CCCOC(=O)C[N+](C)(C)CCOC1CC2CCC1(C)C2(C)C.[Br-] (stereo not drawn) | 13
68 | Cc1ccccc1C(=O)NC(C(N)=O)P(=O)(OC(C)C)OC(C)C (stereo not drawn) | -55.2
69 | COc1ccc(-c2nc3ccccc3c(C(=O)Nc3ccc(S(=O)(=O)Nc4cc(C)on4)cc3)c2C)cc1 | -7.09
70 | O=C(CSc1nc(Nc2ccccc2)nc(N2CCOCC2)n1)NC1CCCCC1 | -3.3
71 | COC(=O)c1ccc(Cl)c(NS(=O)(=O)c2ccc3c(c2)OCCO3)c1 | -25.4
72 | CCc1ccc(C2=NNC(=Nc3c(C)n(C)n(-c4ccccc4)c3=O)SC2)cc1 | 34.4
73 | O=C(O)CSc1nnc(Nc2ccccc2)n1-c1ccccc1 | 18.6
74 | CC(CC(=O)N1CCN(c2ccccc2)CC1)S(=O)(=O)c1ccc2c(c1)NC(=O)CO2 (stereo not drawn) | -20.1
75 | Cc1ccc(NS(=O)(=O)c2ccc(-n3cccn3)cc2)c(C)c1 | 22.8
76 | CCN(CC(=O)NCc1ccc(Cl)cc1)C(=O)CCOc1ccccc1C | -71
77 | Cc1nnc2n1-c1ccc(Br)cc1C(c1ccccc1Cl)=NC2 | -21.1
78 | CCNC(=O)/C(=C/c1ccc2c(c1)OCO2)NC(=O)c1ccc(Br)cc1 | -58.3
79 | COc1ccccc1NC(=O)C(C)N1CCN(C/C=C/c2ccccc2)CC1 (stereo not drawn) | -74.5
80 | CC1CC(OCC(O)CN2CCCCC2C)CC(C)(C)C1.Cl (stereo not drawn) | -25.8
81 | CCCCCCn1c(O)c(C=NCCN2CCOCC2)c(=O)[nH]c1=O | -7.56
82 | CN1CCN(CC(O)COCc2ccc3c(c2)OCO3)CC1.Cl (stereo not drawn) | 6.52
83 | Cc1[nH]nc2c1C1(CCOCC1)C(C#N)=C(N)O2 | -56.7
84 | Cc1ccc(NC(=O)CCN2CCCCC2)cc1.Cl | -0.243
